Of roughly 8,800 targets only a part is listed; those with a hit were picked by preference. About 0.5% of all pairs of compound and target were hits. A number with no mark means an inactive call.
What was measured:
Assay in all cases: log2 fold change, soluble protein after heating vs DMSO (PISA); higher = thermal stabilisation; K562 lysate, 10 uM; active = over 0.2 and 3.5 SD of the protein, either way, in both replicates (recomputed)
vemurafenib = compound: CCCS(=O)(=O)Nc1ccc(F)c(C(=O)c2c[nH]c3ncc(-c4ccc(Cl)cc4)cc23)c1F [vemurafenib]
Procedure, shortened: (§1)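 Values give the log-two fold change in thermal stability against solvent controls, from duplicates. Crude K562 extract at 1 mg/mL protein, made by dounce homogenisation in PBS pH 7.4 with 1 mM MgCl2, was treated with 10 μM compound for 30 min. After 3 min heating across 48°C-58°C, aliquots were pooled, adjusted to 0.5% NP-40 at 4°C and centrifuged at 21,000xg for 90 min. The supernatant was measured by TMTpro 16plex LC-MS/MS with channel sums equalised.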

[1] = compound: CCCS(=O)(=O)Nc1ccc(F)c(C(=O)c2c[nH]c3ncc(Cl)cc23)c1F
Procedure, shortened: as §1

barasertib = compound: CCN(CCCOc1ccc2c(Nc3cc(CC(=O)Nc4cccc(F)c4)[nH]n3)ncnc2c1)CCOP(=O)(O)O [barasertib]
Procedure, shortened: as §1

[2] = compound: CC[C@@H]1C(=O)N(C)c2cnc(Nc3ccc(C(=O)NC4CCN(C)CC4)cc3OC)nc2N1C1CCCC1
Procedure, shortened: as §1

volasertib = compound: CC[C@@H]1C(=O)N(C)c2cnc(Nc3ccc(C(=O)N[C@H]4CC[C@H](N5CCN(CC6CC6)CC5)CC4)cc3OC)nc2N1C(C)C [volasertib]
Procedure, shortened: as §1

[3] = compound: CCn1c(C(=O)N(C2CC2)C2CC2)cc2c3c(ncn3C)c(Nc3cc(C)n(C)n3)nc21
Procedure, shortened: as §1

[4] = compound: CCn1cc(-c2ccnc3[nH]c(-c4cccc(CN(C)C)c4)cc23)c(-c2ccc(NC(=O)N(C)C)cc2)n1
Procedure, shortened: as §1

[5] = compound: CN1CCC(CNc2ccc3ncc(-c4cccc(OC(F)(F)F)c4)n3n2)CC1
Procedure, shortened: as §1

saracatinib = compound: CN1CCN(CCOc2cc(OC3CCOCC3)c3c(Nc4c(Cl)ccc5c4OCO5)ncnc3c2)CC1 [saracatinib]
Procedure, shortened: as §1

sotrastaurin = compound: CN1CCN(c2nc(C3=C(c4c[nH]c5ccccc45)C(=O)NC3=O)c3ccccc3n2)CC1 [sotrastaurin]
Procedure, shortened: as §1

alvocidib = compound: CN1CC[C@H](c2c(O)cc(O)c3c(=O)cc(-c4ccccc4Cl)oc23)[C@H](O)C1 [alvocidib]
Procedure, shortened: as §1

Tubastatin A = compound: CN1CCc2c(c3ccccc3n2Cc2ccc(C(=O)NO)cc2)C1 [Tubastatin A]
Procedure, shortened: as §1

[6] = compound: CNC(=O)C1=CC=CC=C1NC2=NC(=NC=C2Cl)NC3=C(C=C(C=C3)N4CCOCC4)OC
Procedure, shortened: as §1

defactinib = compound: CNC(=O)c1ccc(Nc2ncc(C(F)(F)F)c(NCc3nccnc3N(C)S(C)(=O)=O)n2)cc1 [defactinib]
Procedure, shortened: as §1

[7] = compound: CNc1nc(-c2ccc3c(N)n[nH]c3c2)cc(N2C[C@@H](C(=O)NC3CCCCC3)CC[C@H]2C)n1
Procedure, shortened: as §1

encorafenib = compound: COC(=O)N[C@@H](C)CNc1nccc(-c2cn(C(C)C)nc2-c2cc(Cl)cc(NS(C)(=O)=O)c2F)n1 [encorafenib]
Procedure, shortened: as §1

[8] = compound: COC(=O)[C@H](CCSC)NC(=O)C1=C(C=C(C=C1)NC[C@H](CS)N)C2=CC=CC=C2
Procedure, shortened: as §1

alisertib = compound: COc1cc(Nc2ncc3c(n2)-c2ccc(Cl)cc2C(c2c(F)cccc2OC)=NC3)ccc1C(=O)O [alisertib]
Procedure, shortened: as §1

[9] = compound: COc1cc2nc(-c3cc(F)ccc3O)nc(N[C@@H]3CNC[C@H]3C(C)(C)O)c2cc1OC
Procedure, shortened: as §1

gefitinib = compound: COc1cc2ncnc(Nc3ccc(F)c(Cl)c3)c2cc1OCCCN1CCOCC1 [gefitinib]
Procedure, shortened: as §1

Sequence of UniProt Q9HAV4 (Q9HAV4 whole entry, looked up): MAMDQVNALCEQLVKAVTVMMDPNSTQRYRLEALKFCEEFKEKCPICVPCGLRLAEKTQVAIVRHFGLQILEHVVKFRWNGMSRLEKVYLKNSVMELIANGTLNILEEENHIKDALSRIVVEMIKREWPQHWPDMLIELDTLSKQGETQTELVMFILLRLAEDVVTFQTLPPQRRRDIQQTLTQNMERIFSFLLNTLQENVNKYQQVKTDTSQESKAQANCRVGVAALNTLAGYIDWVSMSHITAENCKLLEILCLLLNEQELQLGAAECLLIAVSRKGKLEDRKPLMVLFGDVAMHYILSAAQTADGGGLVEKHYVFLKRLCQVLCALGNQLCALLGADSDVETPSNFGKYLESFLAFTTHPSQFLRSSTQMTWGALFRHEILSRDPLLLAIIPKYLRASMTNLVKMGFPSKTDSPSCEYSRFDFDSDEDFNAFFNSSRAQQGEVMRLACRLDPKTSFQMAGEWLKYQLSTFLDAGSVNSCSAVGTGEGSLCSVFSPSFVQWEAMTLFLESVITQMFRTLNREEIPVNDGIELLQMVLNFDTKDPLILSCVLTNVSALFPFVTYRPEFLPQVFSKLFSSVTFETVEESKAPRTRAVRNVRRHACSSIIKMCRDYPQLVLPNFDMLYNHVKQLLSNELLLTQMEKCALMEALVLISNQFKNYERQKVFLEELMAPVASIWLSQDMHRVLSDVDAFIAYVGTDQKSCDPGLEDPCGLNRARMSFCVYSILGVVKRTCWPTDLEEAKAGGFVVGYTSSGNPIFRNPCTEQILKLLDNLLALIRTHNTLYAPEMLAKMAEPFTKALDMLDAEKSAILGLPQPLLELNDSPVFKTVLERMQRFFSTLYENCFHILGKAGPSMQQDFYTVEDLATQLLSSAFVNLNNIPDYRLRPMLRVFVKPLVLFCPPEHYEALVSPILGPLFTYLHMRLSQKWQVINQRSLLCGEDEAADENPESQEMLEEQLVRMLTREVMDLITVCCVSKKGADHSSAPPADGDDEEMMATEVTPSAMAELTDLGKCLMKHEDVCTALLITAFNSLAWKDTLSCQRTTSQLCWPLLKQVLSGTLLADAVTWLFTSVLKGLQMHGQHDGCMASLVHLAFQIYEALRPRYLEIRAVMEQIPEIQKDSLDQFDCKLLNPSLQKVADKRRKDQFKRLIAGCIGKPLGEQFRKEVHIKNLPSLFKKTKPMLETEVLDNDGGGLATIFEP
Sequence of UniProt Q86WB0 (Q86WB0 whole entry, looked up): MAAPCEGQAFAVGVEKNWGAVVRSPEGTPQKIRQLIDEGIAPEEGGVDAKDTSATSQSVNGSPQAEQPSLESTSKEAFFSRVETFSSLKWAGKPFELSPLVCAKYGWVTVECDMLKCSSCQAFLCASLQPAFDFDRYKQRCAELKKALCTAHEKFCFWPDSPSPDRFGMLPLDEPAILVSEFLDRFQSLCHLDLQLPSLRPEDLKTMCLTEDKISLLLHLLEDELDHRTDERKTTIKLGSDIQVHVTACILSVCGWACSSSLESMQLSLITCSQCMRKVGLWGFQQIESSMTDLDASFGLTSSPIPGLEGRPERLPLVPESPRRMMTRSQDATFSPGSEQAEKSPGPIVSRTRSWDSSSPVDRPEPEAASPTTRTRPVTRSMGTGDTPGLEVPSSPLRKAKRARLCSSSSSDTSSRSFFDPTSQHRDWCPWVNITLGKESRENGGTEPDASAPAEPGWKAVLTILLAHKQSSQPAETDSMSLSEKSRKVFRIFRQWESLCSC
Sequence of UniProt A4D1P6 (A4D1P6 whole entry, looked up): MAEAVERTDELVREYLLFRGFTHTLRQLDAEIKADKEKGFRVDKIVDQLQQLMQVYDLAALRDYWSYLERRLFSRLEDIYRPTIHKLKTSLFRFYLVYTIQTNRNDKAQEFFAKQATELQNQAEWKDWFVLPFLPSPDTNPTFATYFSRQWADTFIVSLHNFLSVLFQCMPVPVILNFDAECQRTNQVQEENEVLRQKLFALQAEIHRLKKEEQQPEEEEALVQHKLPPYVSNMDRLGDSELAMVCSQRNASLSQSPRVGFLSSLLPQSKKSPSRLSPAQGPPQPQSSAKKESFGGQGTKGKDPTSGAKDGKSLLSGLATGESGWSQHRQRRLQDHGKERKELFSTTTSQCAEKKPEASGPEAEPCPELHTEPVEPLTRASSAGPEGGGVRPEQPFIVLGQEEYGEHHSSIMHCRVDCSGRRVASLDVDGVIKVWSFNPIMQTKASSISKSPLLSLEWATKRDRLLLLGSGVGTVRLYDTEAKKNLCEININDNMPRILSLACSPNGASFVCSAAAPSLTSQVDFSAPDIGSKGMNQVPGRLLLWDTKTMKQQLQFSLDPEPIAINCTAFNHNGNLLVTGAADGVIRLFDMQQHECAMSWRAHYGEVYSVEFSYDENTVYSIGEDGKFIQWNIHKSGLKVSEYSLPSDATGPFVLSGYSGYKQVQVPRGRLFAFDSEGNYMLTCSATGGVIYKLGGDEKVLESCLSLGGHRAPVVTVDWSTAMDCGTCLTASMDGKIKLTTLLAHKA
Sequence of UniProt Q9Y6I4 (Q9Y6I4 whole entry, looked up): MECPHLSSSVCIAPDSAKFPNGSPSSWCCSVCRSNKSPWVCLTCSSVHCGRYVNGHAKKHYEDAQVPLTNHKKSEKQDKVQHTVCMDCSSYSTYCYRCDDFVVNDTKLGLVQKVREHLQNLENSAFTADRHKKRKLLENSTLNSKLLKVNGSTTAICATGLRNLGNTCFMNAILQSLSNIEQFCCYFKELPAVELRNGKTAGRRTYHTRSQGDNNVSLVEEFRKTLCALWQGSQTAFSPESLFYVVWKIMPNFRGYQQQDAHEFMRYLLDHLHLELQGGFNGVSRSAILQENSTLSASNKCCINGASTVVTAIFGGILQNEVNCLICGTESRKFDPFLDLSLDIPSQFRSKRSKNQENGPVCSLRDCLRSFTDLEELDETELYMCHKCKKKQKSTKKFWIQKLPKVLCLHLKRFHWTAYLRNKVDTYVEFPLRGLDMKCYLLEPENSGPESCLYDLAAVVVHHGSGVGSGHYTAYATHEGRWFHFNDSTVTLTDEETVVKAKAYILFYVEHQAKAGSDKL
Sequence of UniProt Q86UK7 (Q86UK7 whole entry, looked up): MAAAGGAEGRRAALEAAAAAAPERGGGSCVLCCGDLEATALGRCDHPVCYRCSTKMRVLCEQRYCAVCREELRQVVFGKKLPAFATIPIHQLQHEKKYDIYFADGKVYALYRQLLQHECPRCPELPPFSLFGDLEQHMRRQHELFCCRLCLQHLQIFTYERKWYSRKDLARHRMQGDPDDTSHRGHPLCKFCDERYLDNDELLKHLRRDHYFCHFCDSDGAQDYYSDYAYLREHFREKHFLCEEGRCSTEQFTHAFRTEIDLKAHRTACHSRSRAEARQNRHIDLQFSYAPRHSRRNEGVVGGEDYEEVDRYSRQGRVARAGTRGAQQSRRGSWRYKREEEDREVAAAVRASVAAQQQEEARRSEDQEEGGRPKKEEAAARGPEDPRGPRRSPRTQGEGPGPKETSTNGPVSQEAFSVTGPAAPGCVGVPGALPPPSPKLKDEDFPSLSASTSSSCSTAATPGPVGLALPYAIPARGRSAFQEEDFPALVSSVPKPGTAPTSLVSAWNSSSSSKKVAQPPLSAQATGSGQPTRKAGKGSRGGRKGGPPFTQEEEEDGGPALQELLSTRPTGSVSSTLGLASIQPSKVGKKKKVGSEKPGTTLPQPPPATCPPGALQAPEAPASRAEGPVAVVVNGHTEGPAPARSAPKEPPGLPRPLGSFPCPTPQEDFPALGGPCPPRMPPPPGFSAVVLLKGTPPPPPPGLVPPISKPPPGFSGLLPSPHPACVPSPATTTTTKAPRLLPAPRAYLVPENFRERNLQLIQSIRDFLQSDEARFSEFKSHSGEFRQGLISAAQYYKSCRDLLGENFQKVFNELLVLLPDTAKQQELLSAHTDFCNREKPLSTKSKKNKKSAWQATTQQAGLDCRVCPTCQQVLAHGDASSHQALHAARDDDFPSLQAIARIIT
Sequence of UniProt Q96JC1 (Q96JC1 whole entry, looked up): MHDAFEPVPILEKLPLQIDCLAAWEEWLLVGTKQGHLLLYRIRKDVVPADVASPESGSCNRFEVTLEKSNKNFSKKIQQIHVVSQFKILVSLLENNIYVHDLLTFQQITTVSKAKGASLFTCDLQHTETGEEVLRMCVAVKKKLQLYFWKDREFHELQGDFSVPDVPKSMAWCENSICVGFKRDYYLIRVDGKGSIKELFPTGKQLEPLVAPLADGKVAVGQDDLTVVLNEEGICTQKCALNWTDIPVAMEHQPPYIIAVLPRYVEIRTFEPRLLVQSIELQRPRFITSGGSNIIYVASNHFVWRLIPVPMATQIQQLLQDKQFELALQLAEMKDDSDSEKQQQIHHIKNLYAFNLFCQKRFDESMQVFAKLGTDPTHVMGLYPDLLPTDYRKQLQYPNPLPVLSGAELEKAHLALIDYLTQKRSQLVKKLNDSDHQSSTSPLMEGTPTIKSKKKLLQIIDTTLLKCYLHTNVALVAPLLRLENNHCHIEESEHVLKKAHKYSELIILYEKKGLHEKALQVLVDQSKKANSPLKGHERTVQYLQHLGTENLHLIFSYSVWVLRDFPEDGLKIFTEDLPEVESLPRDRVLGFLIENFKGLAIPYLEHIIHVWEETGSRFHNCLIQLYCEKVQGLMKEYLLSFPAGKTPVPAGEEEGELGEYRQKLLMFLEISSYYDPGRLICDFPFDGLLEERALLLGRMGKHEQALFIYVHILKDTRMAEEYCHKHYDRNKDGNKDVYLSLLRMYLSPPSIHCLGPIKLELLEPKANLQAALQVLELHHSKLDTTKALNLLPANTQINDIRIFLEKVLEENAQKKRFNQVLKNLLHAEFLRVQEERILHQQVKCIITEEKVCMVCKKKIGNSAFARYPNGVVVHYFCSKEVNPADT
Sequence of UniProt O95619 (O95619 whole entry, looked up): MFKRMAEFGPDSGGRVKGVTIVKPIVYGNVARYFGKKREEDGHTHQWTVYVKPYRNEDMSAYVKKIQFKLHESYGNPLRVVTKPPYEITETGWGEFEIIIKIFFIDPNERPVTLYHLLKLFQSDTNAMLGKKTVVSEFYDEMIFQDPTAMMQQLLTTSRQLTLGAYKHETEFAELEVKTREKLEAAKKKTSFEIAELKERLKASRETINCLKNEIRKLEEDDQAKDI

Target	log2 fold change (vemurafenib)	log2 fold change [1]	log2 fold change (barasertib)	log2 fold change [2]	log2 fold change (volasertib)	log2 fold change [3]	log2 fold change [4]	log2 fold change [5]	log2 fold change (saracatinib)	log2 fold change (sotrastaurin)	log2 fold change (alvocidib)	log2 fold change (Tubastatin A)	log2 fold change [6]	log2 fold change (defactinib)	log2 fold change [7]	log2 fold change (encorafenib)	log2 fold change [8]	log2 fold change (alisertib)	log2 fold change [9]	log2 fold change (gefitinib)
ZNF318 (UniProt Q5VUA4)	0.089	0.025	0.077	0.025	0.011	-0.007	0.086	-0.033	0.079	0.047	0.033	-0.177	0.034	-0.055	-0.002	0.03	0.117	0.03	0.142	0.025
ZNF598 isoform 3 (UniProt Q86UK7)	0.022	0.036	0.019	0.067	-0.032	0.017	-0.011	0.001	-0.008	0.014	-0.01	-0.095	0.025	0.004	0.015	0.004	-0.039	0.009	0.012	0.007
ZC3HC1 (UniProt Q86WB0)	-0.006	0.027	-0.029	-0.036	0.015	0.008	0.253 (active)	-0.075	-0.03	-0.022	0.049	-0.101	0.018	-0.015	0.034	-0.001	0.078	0.022	-0.013	0.024
USP3 (UniProt Q9Y6I4)	0.041	-0.007	0.008	0.023	-0.012	-0.011	0.064	-0.041	0.011	0.011	0.002	-0.154	-0.046	0.013	-0.024	0.03	0.022	-0.008	0.028	-0.005
ZFPM1 (UniProt Q8IX07)	0.088	0.007	0.031	-0.017	0.02	-0.042	-0.001	-0.021	0.014	-0.009	0.014	0.024	-0.022	0	0.007	0.072	-0.009	-0.011	0.018	-0.006
VPS28 (UniProt Q9UK41)	-0.012	0.016	0.178	-0.035	-0.012	0.067	-0.208	0.018	0.01	-0.007	-0.018	-0.034	0	-0.018	-0.078	0.046	0.012	-0.022	0	0.034
USP9X (UniProt Q93008)	-0.013	0.014	0.038	-0.065	-0.053	0.033	-0.042	-0.036	0.03	0.007	-0.009	-0.114	0.016	0.026	-0.04	0.007	0.023	0.016	0.013	0.002
WDR6 (UniProt Q9NNW5)	0.008	-0.007	0.013	-0.006	-0.029	-0.009	-0.053	0.033	0.01	0.116	-0.009	-0.077	-0.004	0.003	-0.011	0.015	0.031	0.005	0.016	-0.013
WDR91 (UniProt A4D1P6)	-0.096	0.028	0.046	-0.043	-0.023	0.055	-0.01	0.041	0.067	0.019	-0.018	-0.097	0.017	-0.003	-0.056	0.026	0.1	0.013	-0.007	-0.004
YEATS4 (UniProt O95619)	-0.032	0.003	0.05	0.045	-0.028	0.014	0.746 (active)	0	0.031	0.022	0.105	0.004	0.012	0.007	-0.054	-0.004	-0.062	0.315 (active)	-0.008	-0.064
ZNHIT6 (UniProt Q9NWK9)	-0.001	0.035	0.009	0.023	-0.016	0.05	0.089	-0.071	-0.029	-0.005	0.004	-0.046	0.034	-0.04	0.086	0.037	0.118	-0.021	-0.022	0.008
XPO5 (UniProt Q9HAV4)	-0.006	0.005	0.022	-0.028	-0.062	0.027	-0.043	-0.041	0.011	0.007	0.025	-0.184	-0.014	-0.002	-0.019	0.021	0.012	-0.004	0	0.013
ZNF609 (UniProt O15014)	0.165	0.033	0.027	0.011	0.005	0.022	-0.014	0.064	0.004	0.013	-0.028	-0.044	0.02	-0.026	0.074	0.002	0.013	-0.01	0.018	-0.002
VPS39 (UniProt Q96JC1)	-0.034	0.014	0.022	-0.029	-0.045	0.001	0.73 (active)	-0.151	0.018	-0.008	0.268 (active)	-0.06	0.036	0.011	0.007	0.043	-0.218	0.041	0.026	-0.041
UQCC2 (UniProt Q9BRT2)	-0.074	0.005	-0.039	-0.013	0.039	-0.039	0.287 (active)	-0.086	-0.04	-0.083	0.079	0.05	-0.027	0	0.006	0.021	-0.025	0.029	0.017	-0.059
VPS54 (UniProt Q9P1Q0)	0.046	-0.015	-0.042	-0.037	0.068	-0.259	-0.278	0.141	0.05	-0.087	-0.07	0	0.059	-0.07	0.013	-0.001	0.105	-0.024	0.071	0.089

Source: the supplement of paper PMC10849652
